# Results as given in publication PMC12215968.
# Columns and labels:
# [1] = target: Heat shock-related 70 kDa protein 2 (UniProt P54652); experiment: cross-linking mass spectrometry
# [2] = target: Heat shock protein 105 kDa (UniProt Q92598); experiment: cross-link between two proteins; cross-linking mass spectrometry
# [3] = target: Histone H2B type 1-L (UniProt Q99880); experiment: cross-linking mass spectrometry
# [4] = target: Nucleobindin-1 (UniProt Q02818); experiment: cross-linking mass spectrometry
# [5] = target: 14-3-3 protein epsilon (UniProt P62258); experiment: cross-link between two proteins; cross-linking mass spectrometry
# [6] = target: 26S proteasome non-ATPase regulatory subunit 1 (UniProt Q99460); experiment: as above
# [7] = target: 26S proteasome regulatory subunit 10B (UniProt P62333); experiment: as above
# [8] = target: 26S proteasome regulatory subunit 7 (UniProt P35998); experiment: as above
# [9] = target: ATP synthase F(1) complex subunit alpha, mitochondrial (UniProt Q03265); experiment: as above
# [10] = target: ATP synthase F(1) complex subunit gamma, mitochondrial (UniProt Q91VR2); experiment: as above
# [11] = target: Creatine kinase U-type, mitochondrial (UniProt P12532); experiment: as above
# [12] = target: Elongation factor 1-alpha 2 (UniProt Q05639); experiment: as above
# [13] = target: Heterogeneous nuclear ribonucleoprotein A1-like 2 (UniProt Q32P51); experiment: as above
# [14] = target: NADH dehydrogenase [ubiquinone] 1 beta subcomplex subunit 5, mitochondrial (UniProt Q9CQH3); experiment: as above
# [15] = target: Septin-10 (UniProt Q9P0V9); experiment: as above
# [16] = target: Tubulin beta-2B chain (UniProt Q9BVA1); experiment: as above
substance,measurement,setting,value
"Heat shock 70 kDa protein 4, P34932",listed as a hit,[1],yes
same,listed as a hit,[2],yes
"Non-histone chromosomal protein HMG-14, P05114",listed as a hit,[3],yes
"Nucleobindin-2, P80303",listed as a hit,[4],yes
"14-3-3 protein sigma, P31947",listed as a hit,[5],yes
"Proteasome subunit alpha type-4, P25789",listed as a hit,[6],yes
"26S proteasome non-ATPase regulatory subunit 7, P51665",listed as a hit,[7],yes
"Proteasome subunit alpha type-6, P60900",listed as a hit,[7],yes
"Proteasome subunit alpha type-7, O14818",listed as a hit,[8],yes
"ATP synthase F(1) complex subunit epsilon, mitochondrial, P56382",listed as a hit,[9],yes
"ATP synthase F(1) complex subunit alpha, mitochondrial, Q03265",listed as a hit,[10],yes
"Creatine kinase B-type, P12277",listed as a hit,[11],yes
"Elongation factor 1-beta, P24534",listed as a hit,[12],yes
"Heterogeneous nuclear ribonucleoprotein A0, Q13151",listed as a hit,[13],yes
"NADH dehydrogenase [ubiquinone] 1 subunit C2, Q9CQ54",listed as a hit,[14],yes
"Septin-7, Q16181",listed as a hit,[15],yes
"Tubulin-specific chaperone A, O75347",listed as a hit,[16],yes
